From PubChem BioAssay AID1159580 (chemical genetic matrix, 2015)
Where “and” joins values, the source holds several entries; their conditions need not be identical. Equal entries are not always repeated. About 2,000 (36%) of roughly 5,500 compounds were called active. About 18% were inconclusive and are not listed. Rule as the data show it: active = normalized growth mostly below about 0.91 (no sharp cut-off); inconclusive = no clear call, values can overlap the other calls; inactive = mostly above about 0.92. This is one part of the list.

Assay: chemical genetic growth profiling, strain panel (AID 1159580);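 also: tested at 20 µM; growth read once vehicle control cultures reached saturation at 30 °C; 1 = growth at the plate median or of vehicle wells; lower values mean less growth of the strain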
Conditions: S. cerevisiae deletion strains, growth OD

Measured: normalized growth

C=C(C)C1CNC(C(=O)O)C1CC(=O)O (stereo unspecified)
inactive: locus YAL013W, strain DEP1, active compounds read low 1.01 | locus YAL021C, strain ccr4, active compounds read low 0.995 | locus YAL026C, strain drs2, active compounds read low 0.996 | locus YAL030W, strain snc1, active compounds read low 0.99 | locus YBL061C, strain skt5, active compounds read low 0.992 | locus YBR009C, strain hhf1, active compounds read low 0.987 | locus YBR021W, strain FUR4, active compounds read low 0.986 | locus YBR023C, strain chs3, active compounds read low 0.987 | locus YBR171W, strain sec66, active compounds read low 0.986 | locus YBR229C, strain ROT2, active compounds read low 1.01 | locus YBR231C, strain swc5, active compounds read low 1 | locus YBR279W, strain paf1, active compounds read low 0.997 | locus YCL011C, strain gbp2, active compounds read low 0.985 | locus YCL016C, strain dcc1, active compounds read low 0.998 | locus YCL029C, strain bik1, active compounds read low 1.03 | locus YCL061C, strain MRC1, active compounds read low 0.999 | locus YCL069W, strain vba3, active compounds read low 0.995 | locus YCR088W, strain abp1, active compounds read low 0.988 | locus YDL005C, strain med2, active compounds read low 0.984 | locus YDL035C, strain GPR1, active compounds read low 1.03 | locus YDL040C, strain nat1, active compounds read low 0.986 | locus YDL074C, strain BRE1, active compounds read low 1.03 | locus YDL101C, strain DUN1, active compounds read low 1.02 | locus YDL185W, strain tfp1, active compounds read low 1.04 | locus YDL192W, strain arf1, active compounds read low 1.02 | locus YDR001C, strain nth1, active compounds read low 0.99 | locus YDR069C, strain doa4, active compounds read low 0.981 | locus YDR101C, strain arx1, active compounds read low 1.01 | locus YDR137W, strain rgp1, active compounds read low 0.972 | locus YDR150W, strain NUM1, active compounds read low 1.01 | locus YDR159W, strain sac3, active compounds read low 0.985 | locus YDR162C, strain NBP2, active compounds read low 1.05 | locus YDR195W, strain ref2 0.967 | locus YDR297W, strain sur2, active compounds read low 0.993 | locus YDR318W, strain mcm21, active compounds read low 1.01 | locus YDR334W, strain swr1, active compounds read low 0.992 | locus YDR335W, strain msn5, active compounds read low 0.994 | locus YDR388W, active compounds read low 1.01 | locus YDR392W, strain spt3, active compounds read low 0.947 | locus YDR502C, strain sam2, active compounds read low 1.03 | locus YEL003W, strain gim4, active compounds read low 0.999 | locus YEL037C, strain rad23, active compounds read low 0.988 | locus YEL061C, strain CIN8 (second series), active compounds read low 0.986 | locus YEL061C, strain CIN8, active compounds read low 1 | locus YER015W, strain faa2, active compounds read low 0.993 | locus YER016W, strain bim1, active compounds read low 0.978 | locus YER110C, active compounds read low 1.02 | locus YER111C, strain swi4, active compounds read low 0.996 | locus YER155C, strain BEM2 (second series), active compounds read low 0.989 | locus YER155C, strain BEM2, active compounds read low 0.99 | locus YER167W, strain BCK2, active compounds read low 1.01 | locus YFR010W, strain ubp6, active compounds read low 0.996 | locus YGL078C, strain dbp3, active compounds read low 1.02 | locus YGL086W, strain mad1, active compounds read low 1.02 | locus YGL167C, strain pmr1, active compounds read low 0.996 | locus YGL173C, strain kem1, active compounds read low 0.983 | locus YGL227W, strain vid30, active compounds read low 0.989 | locus YGL240W, strain doc1, active compounds read low 1.01 | locus YGL248W, strain PDE1, active compounds read low 1.01 | locus YGL253W, strain hxk2, active compounds read low 1 | locus YGR135W, strain pre9, active compounds read low 1.03 | locus YGR252W, strain gcn5, active compounds read low 1.07 | locus YHR013C, strain ard1, active compounds read low 0.984 | locus YHR027C, strain rpn1, active compounds read low 0.989 | locus YHR030C, strain SLT2, active compounds read low 1.01 and 0.998 | locus YHR079C, strain IRE1 (second series), active compounds read low 1.02 | locus YHR079C, strain IRE1, active compounds read low 0.987 | locus YHR094C, strain hxt1, active compounds read low 1.03 | locus YHR129C, strain ARP1, active compounds read low 1.02 | locus YHR142W, strain chs7, active compounds read low 0.988 | locus YHR200W, strain rpn10, active compounds read low 1.01 | locus YIL066C, strain RNR3, active compounds read low 1.04 | locus YIL073C, strain SPO22, active compounds read low 1.07 | locus YIL125W, strain kgd1, active compounds read low 1.02 | locus YIR030C, strain dcg1, active compounds read low 1.02 | locus YJL092W, strain hpr5, active compounds read low 0.989 | locus YJL095W, strain BCK1 (second series), active compounds read low 0.99 | locus YJL095W, strain BCK1, active compounds read low 1.05 and 0.992 | locus YJL115W, strain asf1, active compounds read low 0.98 | locus YJL129C, strain trk1, active compounds read low 1 | locus YJL134W, strain LCB3, active compounds read low 1.01 | locus YJL154C, strain vps35, active compounds read low 0.99 | locus YJL164C, strain tpk1, active compounds read low 0.999 | locus YJL166W, strain qcr8, active compounds read low 0.996 | locus YJL168C, strain set2, active compounds read low 1.01 | locus YJL187C, strain SWE1 (second series), active compounds read low 1.03 | locus YJL187C, strain SWE1, active compounds read low 0.998 | locus YJR043C, strain POL32, active compounds read low 1.02 | locus YJR066W, strain TOR1, active compounds read low 0.931 | locus YJR075W, strain HOC1, active compounds read low 1.03 | locus YKL009W, strain mrt4, active compounds read low 1.03 | locus YKL068W, active compounds read low 1.02 | locus YKL085W, strain MDH1 (second series), active compounds read low 1.01 | locus YKL085W, strain MDH1, active compounds read low 1.01 | locus YKL160W, strain elf1, active compounds read low 1 | locus YKR001C, strain vps1, active compounds read low 1.03 | locus YKR026C, strain gcn3, active compounds read low 0.971 | locus YKR091W, strain srl3, active compounds read low 0.999 | locus YLL001W, strain dnm1, active compounds read low 0.994 | locus YLL026W, active compounds read low 1 | locus YLL041C, strain sdh2, active compounds read low 0.996 | locus YLR027C, strain aat2, active compounds read low 0.992 | locus YLR039C, strain RIC1, active compounds read low 1.11 | locus YLR058C, strain SHM2, active compounds read low 1.02 | locus YLR102C, strain apc9, active compounds read low 1.01 | locus YLR113W, strain HOG1, active compounds read low 0.987 | locus YLR221C, strain rsa3, active compounds read low 0.998 | locus YLR258W, strain gsy2, active compounds read low 0.988 | locus YLR262C, strain YPT6 (second series), active compounds read low 0.991 | locus YLR262C, strain YPT6, active compounds read low 1.09 | locus YLR268W, strain sec22, active compounds read low 1.02 | locus YLR320W, strain mms22, active compounds read low 0.991 | locus YLR330W, strain CHS5, active compounds read low 1.01 | locus YLR342W, strain FKS1 (second series), active compounds read low 1.04 | locus YLR342W, strain FKS1, active compounds read low 0.987 | locus YLR357W, strain rsc2, active compounds read low 0.975 | locus YLR370C, strain arc18, active compounds read low 0.986 | locus YLR371W, strain rom2, active compounds read low 0.995 | locus YLR384C, strain iki3, active compounds read low 0.97 | locus YLR418C, strain cdc73, active compounds read low 1.03 | locus YML016C, strain PPZ1, active compounds read low 1.02 | locus YML032C, strain rad52, active compounds read low 1.03 | locus YML120C, strain ndi1, active compounds read low 1 | locus YML124C, strain tub3, active compounds read low 1.02 | locus YMR058W, strain fet3, active compounds read low 0.993 | locus YMR078C, strain ctf18, active compounds read low 1.03 | locus YMR125W, strain sto1, active compounds read low 0.97 | locus YMR129W, active compounds read low 1 | locus YMR205C, strain PFK2, active compounds read low 0.962 | locus YMR223W, strain ubp8, active compounds read low 1.02 | locus YMR231W, strain pep5, active compounds read low 0.989 | locus YMR307W, strain GAS1, active compounds read low 1.07 | locus YNL067W, strain RPL9B, active compounds read low 1.02 | locus YNL071W, strain lat1, active compounds read low 0.999 | locus YNL153C, strain GIM3, active compounds read low 1.02 | locus YNL183C, strain NPR1, active compounds read low 0.909 | locus YNL209W, strain ssb2, active compounds read low 0.991 | locus YNL233W, strain BNI4, active compounds read low 1.03 | locus YNL248C, strain rpa49, active compounds read low 1.01 | locus YNL250W, strain rad50, active compounds read low 1.03 | locus YNL271C, strain bni1, active compounds read low 1.02 | locus YNL298W, strain CLA4, active compounds read low 1.02 | locus YNL307C, strain MCK1, active compounds read low 1.02 | locus YNL322C, strain KRE1 (second series), active compounds read low 0.991 | locus YNL322C, strain KRE1, active compounds read low 1 | locus YNR049C, strain mso1, active compounds read low 0.986 | locus YNR052C, strain pop2, active compounds read low 1.01 | locus YOL006C, strain TOP1, active compounds read low 1.14 | locus YOL012C, strain htz1 0.909 | locus YOL147C, strain pex11, active compounds read low 1.01 | locus YOR001W, strain rrp6, active compounds read low 1.01 | locus YOR061W, strain CKA2, active compounds read low 1.01 | locus YOR069W, strain VPS5, active compounds read low 1.01 | locus YOR070C, strain gyp1, active compounds read low 0.985 | locus YOR080W, strain dia2, active compounds read low 0.983 | locus YOR083W, strain WHI5, active compounds read low 1 | locus YOR106W, strain vam3, active compounds read low 1.02 | locus YOR136W, strain idh2, active compounds read low 1.02 | locus YOR144C, strain elg1, active compounds read low 1 | locus YOR184W, strain ser1, active compounds read low 1.02 | locus YOR231W, strain MKK1, active compounds read low 0.992 | locus YOR265W, strain rbl2, active compounds read low 0.994 | locus YOR270C, strain vph1, active compounds read low 1.02 | locus YOR290C, strain snf2, active compounds read low 1 | locus YOR316C, strain cot1, active compounds read low 1 | locus YPL051W, strain arl3, active compounds read low 0.998 | locus YPL055C, strain LGE1, active compounds read low 1.03 | locus YPL078C, strain atp4, active compounds read low 1.01 | locus YPL106C, strain sse1, active compounds read low 0.978 | locus YPL240C, strain hsp82, active compounds read low 0.997 | locus YPL256C, strain CLN2, active compounds read low 0.977 | locus YPR119W, strain clb2, active compounds read low 1 | locus YPR141C, strain kar3, active compounds read low 1.03 | locus YPR163C, strain tif3, active compounds read low 1.02 | locus YPR167C, strain met16, active compounds read low 1.02 | strain wtn01, active compounds read low 1.02
